USP10 block = inhibitors of human USP10 deubiquitinase | AID 1645856, 2021 | 47,000 tested, 1.1% active | purified USP10, Ub-rhodamine fluorescence, 60 min | inhibition, % at 20 µM
USP8 inh = inhibitors of human USP8 deubiquitinase; purified USP8, Ub-rhodamine cleavage fluorescence, 30 min; inhibition, % at 20 µM; 47,000 tested, 4.2% active; Ubiquitin carboxyl-terminal hydrolase 8 (Homo sapiens), P40818
USP7 block = inhibitors of human USP7 deubiquitinase; purified USP7, Ub-rhodamine cleavage fluorescence; inhibition, % at 20 µM; 47,000 tested, 0.3% active; AID 1645854, 2021
USP30 inh = inhibitors of human USP30 deubiquitinase; AID 1645860, 2021; Ubiquitin carboxyl-terminal hydrolase 30 (Homo sapiens), Q70CQ3; 47,000 tested, 5.3% active; inhibition, % at 25 µM; purified USP30, Ub-rhodamine cleavage fluorescence
UCHL1 block = inhibitors of human UCHL1 deubiquitinase | 47,000 tested, 0.2% active | purified UCHL1, Ub-rhodamine cleavage fluorescence | AID 1645859, 2021 | inhibition, % at 20 µM | Ubiquitin carboxyl-terminal hydrolase isozyme L1 (Homo sapiens), P09936
USP17 block = inhibitors of human USP17 deubiquitinase; Ubiquitin carboxyl-terminal hydrolase 17-like protein 5 (Homo sapiens), A8MUK1; purified USP17, Ub-rhodamine cleavage fluorescence, 3 h; inhibition, % at 50 µM; 47,000 tested, 6.5% active
Target sequence (A8MUK1 whole entry, looked up): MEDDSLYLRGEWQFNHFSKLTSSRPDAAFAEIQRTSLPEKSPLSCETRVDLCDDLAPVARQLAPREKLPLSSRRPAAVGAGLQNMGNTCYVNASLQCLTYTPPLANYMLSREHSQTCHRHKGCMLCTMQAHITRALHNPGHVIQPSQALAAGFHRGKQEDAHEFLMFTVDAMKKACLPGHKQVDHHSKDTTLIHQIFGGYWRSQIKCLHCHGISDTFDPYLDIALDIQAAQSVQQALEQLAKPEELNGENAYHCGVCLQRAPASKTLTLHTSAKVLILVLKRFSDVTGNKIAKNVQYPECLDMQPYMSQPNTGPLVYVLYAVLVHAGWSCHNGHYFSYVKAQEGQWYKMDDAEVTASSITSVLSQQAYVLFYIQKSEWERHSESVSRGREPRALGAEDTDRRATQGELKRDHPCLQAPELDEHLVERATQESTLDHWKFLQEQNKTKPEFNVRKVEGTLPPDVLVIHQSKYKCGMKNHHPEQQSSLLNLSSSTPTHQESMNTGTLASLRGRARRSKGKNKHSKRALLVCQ
Numbers stand for hits. A selection: hits, their analogues and other compounds. The true share with any hit is near 12%. No stated cut-off is given here; in the data, active means inhibition above about 30%; inactive means the rest.

Screening COc1cc(Cl)ccc1Oc1ncnc2sc(C)c(C)c12 returned USP10 block inactive, USP8 inh inactive, USP7 block inactive, USP30 inh 46.4, UCHL1 block inactive and USP17 block 61.6.
`COc1ccc(C(C(=O)NC2CCCCC2)N(C(=O)CCCC(=O)Nc2ccccn2)c2ccccc2C)cc1` (centres undefined) gave USP10 block inactive, USP8 inh inactive, USP7 block inactive, USP30 inh inactive, UCHL1 block inactive and USP17 block 56.
Screening CCCCN1CC(C(=O)Nc2ccc(C(=O)Nc3ccc(Br)cc3F)cc2)CC1=O (centres undefined) returned USP10 block inactive, USP8 inh inactive, USP7 block inactive, USP30 inh inactive, UCHL1 block inactive and USP17 block inactive.
COc1ccc(C(=O)CSc2nnc(-c3cc4cccc(OC)c4o3)n2C)cc1OC was read as USP10 block inactive, USP8 inh inactive, USP7 block inactive, USP30 inh 53, UCHL1 block inactive and USP17 block inactive.
Screening Cc1ccc(C(=O)Nc2nccnc2C(=O)NCc2ccccc2F)cc1 returned USP10 block inactive, USP8 inh inactive, USP7 block inactive, USP30 inh inactive, UCHL1 block inactive and USP17 block inactive.
Screening COc1ccccc1N1CCN(C(=O)c2ccc3c(c2)N(Cc2cc(C)ccc2C)C(=O)c2ccccc2S3=O)CC1 (centres undefined) returned USP10 block inactive, USP8 inh inactive, USP7 block inactive, USP30 inh 51, UCHL1 block inactive and USP17 block inactive.
`O=C(Nc1cccnc1)c1[nH]nc2c1COc1ccccc1-2` gave USP10 block inactive, USP8 inh inactive, USP7 block inactive, USP30 inh inactive, UCHL1 block inactive and USP17 block inactive.
C[C@@]12c3ccc4c(c3C(=O)c3occ(c31)C(O)C[C@H]2O)CCC4=O (some centres undefined) was read as USP10 block inactive, USP8 inh inactive, USP7 block inactive, USP30 inh inactive, UCHL1 block inactive and USP17 block 57.
CC(C)=CCC/C(C)=C/COc1ccc(/C=C2\C(=O)N(O)[C@@H](C)C(=O)N2O)cc1 was read as USP10 block 38, USP8 inh inactive, USP7 block inactive, USP30 inh 33, UCHL1 block inactive and USP17 block inactive.
Screening COc1ccc(Nc2nnc(Cc3ccccc3)c(=O)[nH]2)cc1 returned USP10 block inactive, USP8 inh inactive, USP7 block inactive, USP30 inh inactive, UCHL1 block inactive and USP17 block inactive.
`Cc1ccccc1-c1nnc(-c2ccc(C(=O)NCc3ccccc3F)cc2)o1` gave USP10 block inactive, USP8 inh inactive, USP7 block inactive, USP30 inh 66.1, UCHL1 block inactive and USP17 block 35.9.
CCN(C(=O)c1nc2c(s1)CCCN2C(=O)C1CC1)C(C)C was read as USP10 block inactive, USP8 inh inactive, USP7 block inactive, USP30 inh inactive, UCHL1 block inactive and USP17 block inactive.
COc1cccc(N2CCN(c3cc(SCC(=O)Nc4ccccc4)ncn3)CC2)c1 was read as USP10 block inactive, USP8 inh inactive, USP7 block inactive, USP30 inh inactive, UCHL1 block inactive and USP17 block inactive.
Screening O=C(COc1ccccc1-c1nnc(-c2ccccc2)o1)NCc1ccco1 returned USP10 block inactive, USP8 inh 84, USP7 block inactive, USP30 inh inactive, UCHL1 block inactive and USP17 block inactive.
For O=c1c2cc([N+](=O)[O-])ccc2nc(CN2CCN(CCO)CC2)n1-c1ccccc1F the results were USP10 block inactive, USP8 inh inactive, USP7 block inactive, USP30 inh inactive, UCHL1 block inactive and USP17 block inactive.
Cc1ccc(Nc2nc3c(S(=O)(=O)c4ccccc4)nnn3c3ccccc23)c(C)c1 was read as USP10 block inactive, USP8 inh 69.9, USP7 block inactive, USP30 inh inactive, UCHL1 block inactive and USP17 block inactive.
`Cc1nc(SC(C)C(=O)Nc2ccccc2)c2sc3nc4c(cc3c2n1)COC(C)(C)C4` (centres undefined) gave USP10 block inactive, USP8 inh inactive, USP7 block inactive, USP30 inh inactive, UCHL1 block inactive and USP17 block inactive.
Screening Cc1cccc(CNS(=O)(=O)c2ccc(-c3cc(C)no3)s2)c1 returned USP10 block inactive, USP8 inh inactive, USP7 block inactive, USP30 inh inactive, UCHL1 block inactive and USP17 block 36.1.
CC(OC(=O)c1ccc(N2CCCC2=O)cc1)C(=O)Nc1ccc2c(c1)OCCO2 (centres undefined) was read as USP10 block inactive, USP8 inh inactive, USP7 block inactive, USP30 inh inactive, UCHL1 block inactive and USP17 block 43.
CN(C)CCCN(C(=O)c1cc2ccccc2oc1=O)c1nc2ccc(F)cc2s1 was read as USP10 block inactive, USP8 inh inactive, USP7 block inactive, USP30 inh 79, UCHL1 block inactive and USP17 block 55.
COc1ccc(NC(=O)c2cccc(C#N)c2)cc1S(=O)(=O)Nc1ccccc1Cl was read as USP10 block inactive, USP8 inh inactive, USP7 block inactive, USP30 inh inactive, UCHL1 block inactive and USP17 block inactive.
`Cn1c2ccccc2c(=O)c2c(=O)n(Cc3ccccc3)c(-c3ccco3)nc21` gave USP10 block inactive, USP8 inh inactive, USP7 block inactive, USP30 inh inactive, UCHL1 block inactive and USP17 block 58.9.
For O=C(c1nnn(-c2ccccc2)n1)N1CCN(C2CCCCC2)CC1 the results were USP10 block inactive, USP8 inh inactive, USP7 block inactive, USP30 inh inactive, UCHL1 block inactive and USP17 block inactive.
Screening COc1ccc(NC(=O)CCc2nc3sc4c(c3c(=O)[nH]2)CCCCC4)cc1 returned USP10 block inactive, USP8 inh 31.7, USP7 block inactive, USP30 inh inactive, UCHL1 block inactive and USP17 block inactive.
O=C(C1CCCC1)N1CCC(c2nc3c(nnn3Cc3cccc(Cl)c3)c(=O)[nH]2)CC1 was read as USP10 block inactive, USP8 inh inactive, USP7 block inactive, USP30 inh inactive, UCHL1 block inactive and USP17 block inactive.
Screening COc1ccc(-n2nnnc2CN2CCN(S(=O)(=O)c3ccc(F)cc3)CC2)cc1 returned USP10 block inactive, USP8 inh inactive, USP7 block inactive, USP30 inh inactive, UCHL1 block inactive and USP17 block 33.6.

Compound activity (PubChem BioAssay)
